From PubChem BioAssay (NCATS) come the findings set out here.

Records with an inconclusive call do not appear. The source made the active and inactive calls. Unless noted, calls follow the shape of the dose curve; as a rule, active = well fitted curve in the direction sought with a large enough effect; inconclusive = small, poorly fitted or top-dose-only effect, or another doubt; inactive = no such curve, though single readings can be large; an effect the other way counts as inactive or inconclusive.

In assay [1] the target is Ubiquitin carboxyl-terminal hydrolase 1 (Homo sapiens) (UniProt O94782). As to the kind of experiment: Inhibitors of USP1/UAF1: Pilot qHTS (AID 504865).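 Also: rhodamine fluorescence freed from ubiquitin-rhodamine substrate followed over time; top concentration of the series differs between compounds; nearly all actives have a fitted effect of over 35% in size.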 An outline of the steps:
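Kinetic fluorescence assay: 1nM USP1/UAF1, 15 min compound preincubation, then 150nM Ub-Rho; 480/540 nm.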
In general terms: qHTS replaces the single test concentration by a dilution series.

The nature of assay [2]: S16 Schwann cell PMP22 intronic element firefly luciferase assay (AID 624032). Also: nearly all actives have a fitted effect of over 30% in size. Also: potency is read from the fitted curve at half-maximal effect. An outline of the steps:
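Luciferase reporter of PMP22 intronic-element expression in stably transfected S16 rat Schwann cells, read by ONE-Glo luminescence after 24 h compound exposure at 37 C. Activity scaled between DMSO (0%) and positive-control PTC124; concentration-effect curves quality-classified.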

For the next assay, the system named is DIV14. Description: qHTS profiling for inhibitors of Plasmodium falciparum proliferation (AID 504749). Also: nearly all actives have a fitted effect of over 60% in size. Also: potency is read from the fitted curve at half-maximal effect. To be noted: P. falciparum in erythrocytes, SYBR Green DNA, 72 h; series mostly up to 28.7 µM. In short, it runs like this: (§1)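 SYBR Green fluorescence of parasite DNA, read after lysis and overnight dark incubation, measured growth over 72 h in erythrocyte culture at 0.3% parasitemia and 2.5% hematocrit. Data normalised to DMSO and 0.29 uM artemisinin, with plate-drift correction.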

The test system of the next assay is GB4. The description is as above. To be noted: P. falciparum in erythrocytes, SYBR Green DNA, 72 h; series mostly up to 28.7 µM. An outline of the steps: as §1
In another assay the test system is ICS. The assay is described as above. The settings on record: P. falciparum in erythrocytes, SYBR Green DNA, 72 h; series mostly up to 28.7 µM. An outline of the steps: as §1
In a further assay the test system is W2. Described as above. The settings on record: P. falciparum in erythrocytes, SYBR Green DNA, 72 h; series mostly up to 28.7 µM. An outline of the steps:
as §1

Assay [3] addresses Cytochrome P450 3A4 (Homo sapiens) (UniProt P08684). Description: qHTS Assay for Activators of Cytochrome P450 3A4 (AID 885). Also: nearly all actives have a fitted effect of over 65% in size. An outline of the steps:
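Luminescent readout of luciferin formed from 25 uM Luciferin-PPXE (KM level) by 20 nM CYP3A4 in 200 mM KPO4, with 60 min NADPH-driven reaction at room temperature after 10 min compound exposure. Ketoconazole (57 uM) defined 100% inhibition.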

Assay [4] is described as follows: Confirmation and Secondary Assay for Modulators of Hemoglobin Beta Chain Splicing at IVS2 654 locus (AID 910).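 Also: HeLa cells stably carrying EGFP split by mutant beta-globin IVS2-654 intron; per-well total GFP intensity by laser scanning cytometry after 2-day treatment.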 An outline of the steps:
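Readout: per-well total peak green fluorescence (488 nm ex, 500–520 nm em) from objects 5–250 µm, reflecting correct splicing of an EGFP-654 reporter. Compounds were applied for 2 days at 37 °C to overnight-plated HeLa EGFP-654 cells; controls were DMSO and 500 nM IVS2-654 PNA.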

Assay [5] concerns the target Mitogen-activated protein kinase 10 (Mus musculus) (UniProt Q61831). Description: JNK3 AlphaScreen Assay (AID 530; active = well fitted curve in either direction with a large enough effect, not every such curve was filed as active;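 also: kinase came from lysate of stimulated human HepG2 cells; signal reports phosphorylation of biotinylated GST-cJun 1-79 at Ser73 with 10 µM ATP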). An outline of the steps: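 qHTS titrations with 15 min compound pre-incubation before adding ATP (10 uM final). Read-out: AlphaScreen of Ser73-phosphorylated biotin-GST-cJun using HepG2 lysate JNK3 activated by IL-1β and TNFα.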
In general terms: Bead proximity is the source of the signal in Alpha formats.

Sequence of Ubiquitin carboxyl-terminal hydrolase 1 (Homo sapiens) (O94782 whole entry, looked up): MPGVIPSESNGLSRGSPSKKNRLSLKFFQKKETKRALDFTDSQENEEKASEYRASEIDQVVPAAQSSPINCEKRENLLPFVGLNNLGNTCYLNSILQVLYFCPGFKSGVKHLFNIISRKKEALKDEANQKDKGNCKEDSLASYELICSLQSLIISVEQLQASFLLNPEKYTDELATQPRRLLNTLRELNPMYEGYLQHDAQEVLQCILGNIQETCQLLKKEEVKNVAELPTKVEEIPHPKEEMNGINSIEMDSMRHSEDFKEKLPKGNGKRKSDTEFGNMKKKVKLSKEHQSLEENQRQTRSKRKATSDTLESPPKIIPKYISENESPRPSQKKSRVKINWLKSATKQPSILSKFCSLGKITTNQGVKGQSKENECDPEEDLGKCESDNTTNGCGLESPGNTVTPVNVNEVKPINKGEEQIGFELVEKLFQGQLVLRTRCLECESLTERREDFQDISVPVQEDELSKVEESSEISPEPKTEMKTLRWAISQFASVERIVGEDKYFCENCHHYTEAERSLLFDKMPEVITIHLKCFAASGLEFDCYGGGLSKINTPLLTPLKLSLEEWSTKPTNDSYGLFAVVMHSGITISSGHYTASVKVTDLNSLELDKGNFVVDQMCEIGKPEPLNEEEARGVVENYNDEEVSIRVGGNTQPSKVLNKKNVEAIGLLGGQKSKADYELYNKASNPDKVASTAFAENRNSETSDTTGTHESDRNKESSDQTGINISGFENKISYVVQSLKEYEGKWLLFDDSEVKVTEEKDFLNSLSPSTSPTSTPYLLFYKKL
Sequence of Cytochrome P450 3A4 (Homo sapiens) (P08684 whole entry, looked up): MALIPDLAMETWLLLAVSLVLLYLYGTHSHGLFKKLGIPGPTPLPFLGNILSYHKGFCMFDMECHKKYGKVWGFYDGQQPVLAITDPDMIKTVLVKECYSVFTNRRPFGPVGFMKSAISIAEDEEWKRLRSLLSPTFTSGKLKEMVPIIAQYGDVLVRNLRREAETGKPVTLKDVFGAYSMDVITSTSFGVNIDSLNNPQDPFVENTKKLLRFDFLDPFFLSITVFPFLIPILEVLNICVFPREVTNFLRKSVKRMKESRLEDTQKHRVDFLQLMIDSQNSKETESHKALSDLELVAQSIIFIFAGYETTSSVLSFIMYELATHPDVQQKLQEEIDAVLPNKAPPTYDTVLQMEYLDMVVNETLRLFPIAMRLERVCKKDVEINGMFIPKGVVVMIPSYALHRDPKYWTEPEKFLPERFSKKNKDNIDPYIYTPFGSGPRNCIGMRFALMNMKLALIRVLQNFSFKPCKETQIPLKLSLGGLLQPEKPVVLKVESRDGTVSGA

With `C[C@@H]1CC2C3CCC4=CC(=O)C=C[C@]4(C)[C@@]3(F)[C@@H](O)C[C@]2(C)[C@@]1(O)C(=O)COC(=O)c1cccc(S(=O)(=O)O)c1` (stereo partly specified), the Potency result (in assay [1]; in assay [2]; with DIV14; with GB4; with ICS; with W2) was “inactive” each time.

In the case of `Nc1nc(/C(=C/CC(=O)O)C(=O)NC2C(=O)N3C(C(=O)O)=CCSC23)cs1` (stereo unspecified), the Potency result (in assay [3]; in [4]; in assay [2]; with DIV14; in the assay on GB4; in the assay with ICS) was “inactive” throughout. Also, in the assay with W2, the Potency result is “inactive”.

Take `C[C@@H](O)[C@@H]1C(=O)N2C(C(=O)O)=C([C@H]3CCCO3)S[C@H]12`: the Potency result (in assay [1]; in assay [2]; with DIV14; in the assay with GB4; with ICS; in the assay with W2) was “inactive” throughout.

Regarding `Clc1ccc(CS[C@@H](Cn2ccnc2)c2ccc(Cl)cc2Cl)cc1`, the Potency result in assay [5] and in assay [2] was “inactive” each time. Also, the Potency in the assay on DIV14 was 5.1 µM (active); in the assay with GB4 it was 3.61 µM (active); in the assay on ICS it was 0.891 µM (active); in the assay on W2, 1.02 µM (active).

Consider `C=C[C@@]1(C)C[C@H](OC(=O)CSC(C)(C)CNC(=O)[C@@H](N)C(C)C)[C@@]2(C)C(C)CC[C@@]3(CCC(=O)[C@@H]32)[C@H](C)[C@H]1O` (stereo partly specified), for which the Potency entry in [1] was “inactive”. Moreover, the Potency is 0.361 µM (active) in assay [2]; 6.01 µM (active) in the assay on DIV14; 3.79 µM (active) with GB4; 2.82 µM (active) with ICS; 0.269 µM (active) in the assay with W2.

On to `CNC1C(O)C(OC2C(NC(=O)C(O)CN)CC(N)C(OC3OC(CN)C(O)C(O)C3O)C2O)OCC1(C)O` (stereo unspecified), for which the Potency result (in [1]; in [2]; in the assay with DIV14; in the assay on GB4; in the assay with W2) was “inactive” in each case.

For the compound `C[N+]12CCCC[C@@H]1CCC(=C(c1cccs1)c1cccs1)C2` (stereo partly specified), the Potency entry in assay [1] was “inactive”. In addition, the Potency with DIV14 is 6.75 µM (active); in the assay on GB4, 7.57 µM (active); in the assay on W2, 13.5 µM (active).

Take `C/C(=C(/CCO)SS/C(CCO)=C(\C)N(C=O)Cc1cnc(C)nc1N)N(C=O)Cc1cnc(C)nc1N`: the Potency result (in [1]; in assay [2]; with DIV14; with GB4; with ICS; in the assay on W2) was “inactive” throughout.

Regarding `CC[C@@]1(O)CC2CN(CCc3c([nH]c4ccccc34)[C@](C(=O)OC)(c3cc4c(cc3OC)N(C)C3[C@@](O)(C(=O)OC)C(OC(C)=O)[C@]5(CC)C=CCN6CC[C@@]43C65)C2)C1` (stereo partly specified), the Potency entry in assay [4] and in assay [1] was “inactive” each time. Besides, the Potency in [2] is 0.51 µM (active); with DIV14 it was 4.26 µM (active); with GB4, 2.13 µM (active); in the assay with ICS it was 0.708 µM (active); in the assay on W2 it was 0.953 µM (active).

In the case of `COc1cc(/C=C2\CCC/C(=C\c3ccc(O)c(OC)c3)C2=O)ccc1O`, the Potency with DIV14 is 6.75 µM (active); in the assay on GB4 it was 12 µM (active); with ICS, 3.16 µM (active); in the assay on W2 it was 9.53 µM (active).

For the compound `NC(CSSCC(N)C(=O)O)C(=O)O` (stereo unspecified), the Potency entry (in assay [1]; in [2]; in the assay with DIV14; with GB4; with ICS; in the assay with W2) was “inactive” each time.

Take `COc1ccc2cc1Oc1cc3c(cc1OC)CC[N+](C)(C)C3Cc1ccc(cc1)Oc1c(OC)c(OC)cc3c1C(C2)[N+](C)(C)CC3` (stereo unspecified): the Potency result (in [1]; in assay [2]; in the assay with DIV14; with GB4; in the assay with ICS) was “inactive” throughout.

Regarding `CC(C)CCCC(C)C1CC(=O)C2=C3CCC4CC(O)CCC4(C)C3CCC21C` (stereo unspecified), the Potency entry in the assay with DIV14 and with GB4 was “inactive” in each case. For the same compound, in the assay on W2, the Potency was 7.57 µM (active).

As to `CCC(C)C(N)C(=O)O` (stereo unspecified), the Potency result (in assay [1]; in [2]; in the assay on DIV14) was “inactive” throughout.

With `CC1=C(C/C=C(\C)CCCC(C)CCCC(C)CCCC(C)C)C(=O)c2ccccc2C1=O` (stereo unspecified), the Potency in the assay with ICS is 3.98 µM (active); with W2, 4.78 µM (active).

Consider `Cc1cnc(NC(=O)C2C(=O)c3ccccc3S(=O)(=O)N2C)s1` (stereo unspecified), for which the Potency entry (in [2]; with DIV14; in the assay with GB4; with ICS; in the assay with W2) was “inactive” throughout.

Turning to `COc1ccc(C(=O)/C(Br)=C/C(=O)O)cc1`, the Potency entry (in assay [1]; in the assay with DIV14) was “inactive” each time. Moreover, the Potency in assay [2] is 14.4 µM (active).

For `C=C1/C(=C\C=C2/CCC[C@]3(C)[C@@H]([C@H](C)/C=C/[C@@H](O)C4CC4)CC[C@@H]23)C[C@@H](O)C[C@@H]1O`, in assay [2], the Potency is 10.2 µM (active). In addition, the Potency entry with DIV14 and in the assay on GB4 was “inactive” each time.

For `CC1OC(OC2C(O)CC(OC3C(O)CC(OC4CCC5(C)C(CCC6C5CCC5(C)C(C7=CC(=O)OC7)CCC65O)C4)OC3C)OC2C)CC(O)C1O` (stereo unspecified), the Potency entry in [1] was “inactive”.

For the compound `C[C@]12CC[C@@H]3c4ccc(O)cc4CC[C@H]3[C@@H]1CCC2OC(=O)CCC1CCCC1` (stereo partly specified), the Potency result with DIV14 and with GB4 was “inactive” throughout. Further, in the assay on ICS, the Potency is 12.6 µM (active).

As to `C[C@H](CN1c2ccccc2Sc2cccnc21)N(C)C`, the Potency entry in assay [1] and in assay [2] was “inactive” throughout. Further, the Potency was 4.78 µM (active) in the assay with DIV14, 6.75 µM (active) with GB4 and 1.69 µM (active) with W2.

On to `CC1=C(c2ccc(NN=C(C#N)C#N)cc2)NNC(=O)C1`, for which the Potency entry (in [2]; in the assay with DIV14; with ICS; in the assay on W2) was “inactive” throughout.

`CC(C)(C)NC[C@H](O)CSc1nc(-c2ccc(C(N)=O)s2)cs1`: the Potency entry (in assay [1]; in assay [2]; with GB4; in the assay on W2) was “inactive” throughout.

As to `C#C[C@]1(O)CC[C@H]2[C@H]3[C@H](CC[C@@]21C)C1=C(CC(=O)CC1)C[C@@H]3C`, the Potency result with DIV14 and in the assay on GB4 was “inactive” throughout.

With `C/C=C1/NN(CCCN2CCN(c3cccc(Cl)c3)CC2)C(=O)N1CCOc1ccccc1`, the Potency with W2 is 5.36 µM (active).

Take `CC1=C[C@@H](O)CC(C)(C)[C@@H]1/C=C/C(C)=C/C=C/C(C)=C/C=C/C=C(C)/C=C/C=C(C)/C=C/C1=C(C)C[C@H](O)CC1(C)C`: the Potency in the assay on DIV14 is 12 µM (active); in the assay on ICS, 5.01 µM (active); with W2, 6.75 µM (active).

Turning to `C=C(CC[C@@H](C)[C@H]1CCC2[C@]1(C)CC[C@]13C[C@@]14CCC(OC(=O)/C=C/c1ccc(O)c(OC)c1)C(C)(C)[C@@H]4CC[C@@]23C)C(C)C` (stereo partly specified), the Potency result (in assay [1]; in [2]; in the assay on DIV14; in the assay with GB4; in the assay with ICS; with W2) was “inactive” in each case.
